Records with an inconclusive call do not appear. Activity calls are given as the source filed them. The calls were made as follows: active = hit-call score of the fitted dose curve at least 0.9, where 1 is the maximum; inconclusive = response in the unintended direction; inactive = score below 0.9.
Key:
[1] = target: human Aurora Kinase A - serine/threonine-protein Kinase 6 (AurA), AURKA (gene 6790) (UniProt O14965); experiment: NVS_ENZ_hAurA: NovaScreen (NVS) Enzymatic Assay for human Aurora Kinase A - serine/threonine-protein Kinase 6 (AurA) (AID 2283142)
How it was run: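 Cell-free enzymatic assay with human Aurora A, 1 hour after dosing. Fluorescent substrate turnover detected after electrophoretic mobility shift separation of substrate and product. Screened at 25 uM, actives retested in concentration-response up to 50 uM.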

CDK2 (gene 1017) = CDK2 (gene 1017) (UniProt P24941); experiment: NVS_ENZ_hCDK2: NovaScreen (NVS) Enzymatic Assay for human Cyclin-Cependent Kinase 2 (CDK2) (AID 2283144)
How it was run: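 Cell-free recombinant human CDK2 with fluorescent substrate, product separated by electrophoretic mobility shift; 1 hr read. Primary screen at 25 uM in duplicate, actives retested in concentration-response up to 50 uM; loss of signal versus DMSO.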

[2] = target: human Colony Stimulating Factor 1 Receptor (CSF1R), CSF1R (gene 1436) (UniProt P07333); experiment: NVS_ENZ_hCSF1R: NovaScreen (NVS) Enzymatic Assay for human Colony Stimulating Factor 1 Receptor (CSF1R) (AID 2283150)
How it was run: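 Cell-free recombinant human CSF1R kinase with fluorescent substrate, product separated by electrophoretic mobility shift; read 1 h after dosing. Primary screen at 25 uM in duplicate, actives then in concentration-response up to 50 uM, relative to DMSO.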

[3] = target: human Elastase, ELANE (gene 1991) (UniProt P08246); experiment: NVS_ENZ_hElastase: NovaScreen (NVS) Enzymatic Assay for human Elastase (AID 2283153)
How it was run: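 Cell-free elastase from human neutrophils, 1.5 h after dosing, activity read by absorbance. Primary screen in duplicate at 25 uM; hits (e.g., 30% inhibition) rerun in singleton concentration-response up to 50 uM, fitted versus DMSO.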

[4] = target: human Ephrin type-A Receptor 1 (EphA1), EPHA1 (gene 2041) (UniProt P21709); experiment: NVS_ENZ_hEphA1: NovaScreen (NVS) Enzymatic Assay for human Ephrin type-A Receptor 1 (EphA1) (AID 2283158);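 also: activity is signal loss versus DMSO meaning EphA1 kinase inhibition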
How it was run: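 Cell-free enzymatic assay with recombinant EphA1 and fluorescent substrate; product separated by electrophoretic mobility shift, fluorescence intensity read 1 hour after dosing. Loss of signal versus DMSO baseline; primary duplicate screen at 25 uM, actives followed to 50 uM top concentration.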

[5] = target: human Beta-secretase (BACE), BACE1 (gene 23621) (UniProt P56817); experiment: NVS_ENZ_hBACE: NovaScreen (NVS) Enzymatic Assay for human Beta-secretase (BACE) (AID 2283140);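 also: hits are inhibitors that reduce fluorescent substrate signal versus DMSO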
How it was run: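 Compounds were first tested in duplicate at 25 uM, then actives in concentration series, against recombinant BACE1 from SF9 cells. Enzyme activity was measured by fluorescence intensity 1 hour after dosing, with DMSO as negative control.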

[6] = target: human FYN Proto-Oncogene, Src family Tyrosine Kinase (Fyn), FYN (gene 2534) (UniProt P06241); experiment: NVS_ENZ_hFyn: NovaScreen (NVS) Enzymatic Assay for human FYN Proto-Oncogene, Src family Tyrosine Kinase (Fyn) (AID 2283161)
How it was run: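 Recombinant enzyme with fluorescent substrate, product separated by electrophoretic mobility shift; read 1 h after dosing. Duplicate 25 uM single-point screen, actives retested in concentration series; loss of signal vs DMSO.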

[7] = target: human Caspase 8 (CASP8), CASP8 (gene 841) (UniProt Q14790); experiment: NVS_ENZ_hCASP8: NovaScreen (NVS) Enzymatic Assay for human Caspase 8 (CASP8) (AID 2283146)
How it was run: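 E. coli-expressed enzyme was used in a cell-free fluorogenic substrate assay read 1 h after dosing. Loss of signal was scored relative to DMSO, and the primary screen was run in duplicate at 25 uM.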

[8] = target: human Caspase 4 (CASP4), CASP4 (gene 837) (UniProt P49662); experiment: NVS_ENZ_hCASP4: NovaScreen (NVS) Enzymatic Assay for human Caspase 4 (CASP4) (AID 2283143)
How it was run: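 The cell-free assay used E. coli-expressed enzyme with a fluorogenic substrate, read 2 h after dosing. Signal loss was scored versus DMSO. Screening was in duplicate at 25 uM, then singleton concentration-response up to 50 uM.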

[9] = target: human Esterase Plasma (ES), BCHE (gene 590) (UniProt P06276); experiment: NVS_ENZ_hES: NovaScreen (NVS) Enzymatic Assay for human Esterase Plasma (ES) (AID 2283157)
How it was run: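 Cell-free enzyme assay using esterase extracted from human plasma; colorimetric absorbance read 0.25 hour after dosing. Single-concentration duplicate screen at 25 uM, then concentration-response up to 50 uM; loss of signal scored against DMSO baseline.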

[10] = target: Protein deacetylase HDAC6 (Homo sapiens) (UniProt Q9UBN7); experiment: NVS_ENZ_hHDAC6: NovaScreen (NVS) Enzymatic Assay for human Histone Deacetylase 6 (HDAC6) (AID 2283164)
How it was run: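 Recombinant human HDAC6 with fluorescent substrate, 1 h; product separated from substrate by electrophoretic mobility shift. Primary screen in duplicate at 25 uM; actives retested singly in concentration-response up to 50 uM, fitted relative to DMSO.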

Caspase-3 (Homo sapiens) = Caspase-3 (Homo sapiens) (UniProt P42574); experiment: NVS_ENZ_hCASP3: NovaScreen (NVS) Enzymatic Assay for human Caspase 3 (CASP3) (AID 2283139)
How it was run: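 Recombinant human caspase-3 from E. coli with a fluorogenic substrate, read by fluorescence 1 h after dosing. Primary screen in duplicate at 25 uM. Actives (for example ≥30% inhibition) rerun as concentration-response up to 50 uM.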

[11] = target: human Ephrin type-A Receptor 2 (EphA2), EPHA2 (gene 1969) (UniProt P29317); experiment: NVS_ENZ_hEphA2: NovaScreen (NVS) Enzymatic Assay for human Ephrin type-A Receptor 2 (EphA2) (AID 2283155)
How it was run: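 Cell-free recombinant EphA2 kinase with specific substrate, 1 h, fluorescence with electrophoretic mobility-shift separation of substrate and product. Primary screen at 25 uM in duplicate; hits retested in singleton concentration-response up to 50 uM, referenced to DMSO.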

[12] = target: human Dual Specificity Protein Phosphatase 3 (DUSP3), DUSP3 (gene 1845) (UniProt P51452); experiment: NVS_ENZ_hDUSP3: NovaScreen (NVS) Enzymatic Assay for human Dual Specificity Protein Phosphatase 3 (DUSP3) (AID 2283152);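 also: phosphatase activity of recombinant human DUSP3 on a fluorogenic substrate without cells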
How it was run: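 Cell-free assay with recombinant human DUSP3 and fluorogenic substrate, read by fluorescence intensity. Primary screen ran duplicate at 25 uM; actives followed up in concentration series; loss of signal versus DMSO scored.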

[13] = target: human Epidermal Growth Factor Receptor (EGFR), EGFR (gene 1956) (UniProt P00533); experiment: NVS_ENZ_hEGFR: NovaScreen (NVS) Enzymatic Assay for human Epidermal Growth Factor Receptor (EGFR) (AID 2283151)
How it was run: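 Cell-free kinase assay, fluorescence plus electrophoretic mobility shift separating substrate and product, read 1 hour after dosing; loss of signal vs DMSO. Duplicate screen at 25 uM, then concentration-response to 50 uM.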

[14] = target: human Fibroblast Growth Factor Receptor 1 (FGFR1), FGFR1 (gene 2260) (UniProt P11362); experiment: NVS_ENZ_hFGFR1: NovaScreen (NVS) Enzymatic Assay for human Fibroblast Growth Factor Receptor 1 (FGFR1) (AID 2283159);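 as to AC50: hits lower the signal so potencies describe inhibitors of the kinase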
How it was run: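 Cell-free recombinant kinase with fluorescent substrate, product separated by electrophoretic mobility shift; read 1 hour after dosing, loss of signal relative to DMSO. Initial screen in duplicate at 25 uM, actives followed in concentration series.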

[15] = target: human IkappaB Kinase alpha (IKKa), CHUK (gene 1147) (UniProt O15111); experiment: NVS_ENZ_hIKKa: NovaScreen (NVS) Enzymatic Assay for human IkappaB Kinase alpha (IKKa) (AID 2283167)
How it was run: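 Cell-free recombinant human IKKa with fluorescent substrate, product separated by electrophoretic mobility shift; read 1 hour after dosing. Primary screen duplicate at 25 uM, actives then concentration-response up to 50 uM; loss of signal relative to DMSO.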

[16] = target: human Casein Kinase 1-delta (CK1D), CSNK1D (gene 1453) (UniProt P48730); experiment: NVS_ENZ_hCK1D: NovaScreen (NVS) Enzymatic Assay for human Casein Kinase 1-delta (CK1D) (AID 2283148)
How it was run: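 Recombinant human CK1-delta, cell-free; fluorescent substrate with electrophoretic mobility-shift separation of product, read 1 h after dosing. Single 25 uM duplicate screen, then concentration-response up to 50 uM; loss of signal vs DMSO.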

[17] = target: Histone deacetylase 3 (Homo sapiens) (UniProt O15379); experiment: NVS_ENZ_hHDAC3: NovaScreen (NVS) Enzymatic Assay for human Histone Deacetylase 3 (HDAC3) (AID 2283163)
How it was run: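 Recombinant human HDAC3 with fluorescent substrate, 1 h after dosing; product separated from substrate by electrophoretic mobility shift and read by fluorescence. Primary screen at 25 uM in duplicate; actives (e.g. ≥30% inhibition) retested in concentration-response up to 50 uM.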

[18] = target: Glycogen synthase kinase-3 beta (Homo sapiens) (UniProt P49841); experiment: NVS_ENZ_hGSK3b: NovaScreen (NVS) Enzymatic Assay for human Glycogen Synthase Kinase-3 beta (GSK3b) (AID 2283165)
How it was run: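 Recombinant enzyme with specific fluorescent substrate, 1 h, product separated by electrophoretic mobility shift. Primary duplicate screen at 25 uM; actives (e.g. 30% inhibition) followed in singleton concentration-response to 50 uM. Signal loss fitted versus DMSO.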

Chain of human Fibroblast Growth Factor Receptor 1 (FGFR1), FGFR1 (gene 2260) (P11362 whole entry, looked up): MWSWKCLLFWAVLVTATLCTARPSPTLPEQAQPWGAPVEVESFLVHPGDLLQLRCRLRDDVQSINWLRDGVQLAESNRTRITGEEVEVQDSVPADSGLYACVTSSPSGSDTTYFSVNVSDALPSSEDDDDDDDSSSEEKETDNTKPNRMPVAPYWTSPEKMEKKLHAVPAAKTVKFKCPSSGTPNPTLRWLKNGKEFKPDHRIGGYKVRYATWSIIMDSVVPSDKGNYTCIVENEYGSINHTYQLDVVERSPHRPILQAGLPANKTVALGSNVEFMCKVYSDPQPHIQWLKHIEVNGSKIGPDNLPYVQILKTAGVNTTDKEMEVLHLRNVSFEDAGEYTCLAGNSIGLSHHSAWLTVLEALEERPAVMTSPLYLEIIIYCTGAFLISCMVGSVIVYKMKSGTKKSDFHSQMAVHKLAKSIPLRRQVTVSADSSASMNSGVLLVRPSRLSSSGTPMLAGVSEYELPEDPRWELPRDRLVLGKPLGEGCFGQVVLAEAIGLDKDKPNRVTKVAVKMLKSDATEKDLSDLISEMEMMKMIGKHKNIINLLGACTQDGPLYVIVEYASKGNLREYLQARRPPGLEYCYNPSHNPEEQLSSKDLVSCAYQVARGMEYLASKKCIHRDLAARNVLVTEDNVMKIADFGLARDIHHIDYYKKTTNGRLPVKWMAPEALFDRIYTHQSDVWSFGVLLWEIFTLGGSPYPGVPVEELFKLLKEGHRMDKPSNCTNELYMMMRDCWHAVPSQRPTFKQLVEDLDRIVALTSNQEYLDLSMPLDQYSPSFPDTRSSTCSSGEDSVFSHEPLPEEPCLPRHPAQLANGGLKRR
Chain of human Elastase, ELANE (gene 1991) (P08246 whole entry, looked up): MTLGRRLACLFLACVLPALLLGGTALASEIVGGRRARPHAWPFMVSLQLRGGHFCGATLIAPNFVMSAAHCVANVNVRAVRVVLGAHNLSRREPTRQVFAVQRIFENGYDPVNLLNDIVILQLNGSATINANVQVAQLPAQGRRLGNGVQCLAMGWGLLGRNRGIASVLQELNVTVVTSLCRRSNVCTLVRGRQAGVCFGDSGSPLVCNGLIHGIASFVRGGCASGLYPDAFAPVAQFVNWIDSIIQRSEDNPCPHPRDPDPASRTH
Chain of human Dual Specificity Protein Phosphatase 3 (DUSP3), DUSP3 (gene 1845) (P51452 whole entry, looked up): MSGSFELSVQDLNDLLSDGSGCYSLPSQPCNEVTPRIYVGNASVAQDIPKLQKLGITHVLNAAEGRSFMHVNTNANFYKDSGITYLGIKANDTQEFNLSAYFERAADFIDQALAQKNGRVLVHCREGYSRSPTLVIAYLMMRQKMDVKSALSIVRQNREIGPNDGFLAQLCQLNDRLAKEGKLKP
Chain of human Caspase 4 (CASP4), CASP4 (gene 837) (P49662 whole entry, looked up): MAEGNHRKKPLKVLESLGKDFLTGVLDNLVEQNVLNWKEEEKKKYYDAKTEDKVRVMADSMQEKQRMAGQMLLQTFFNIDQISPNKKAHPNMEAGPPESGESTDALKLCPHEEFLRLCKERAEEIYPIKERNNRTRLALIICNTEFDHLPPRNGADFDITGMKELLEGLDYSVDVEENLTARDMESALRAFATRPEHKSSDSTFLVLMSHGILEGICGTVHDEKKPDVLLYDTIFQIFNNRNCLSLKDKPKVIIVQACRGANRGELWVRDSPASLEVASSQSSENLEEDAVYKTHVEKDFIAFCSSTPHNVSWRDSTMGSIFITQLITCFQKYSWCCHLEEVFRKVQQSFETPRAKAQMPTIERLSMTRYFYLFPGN
Chain of human Beta-secretase (BACE), BACE1 (gene 23621) (P56817 whole entry, looked up): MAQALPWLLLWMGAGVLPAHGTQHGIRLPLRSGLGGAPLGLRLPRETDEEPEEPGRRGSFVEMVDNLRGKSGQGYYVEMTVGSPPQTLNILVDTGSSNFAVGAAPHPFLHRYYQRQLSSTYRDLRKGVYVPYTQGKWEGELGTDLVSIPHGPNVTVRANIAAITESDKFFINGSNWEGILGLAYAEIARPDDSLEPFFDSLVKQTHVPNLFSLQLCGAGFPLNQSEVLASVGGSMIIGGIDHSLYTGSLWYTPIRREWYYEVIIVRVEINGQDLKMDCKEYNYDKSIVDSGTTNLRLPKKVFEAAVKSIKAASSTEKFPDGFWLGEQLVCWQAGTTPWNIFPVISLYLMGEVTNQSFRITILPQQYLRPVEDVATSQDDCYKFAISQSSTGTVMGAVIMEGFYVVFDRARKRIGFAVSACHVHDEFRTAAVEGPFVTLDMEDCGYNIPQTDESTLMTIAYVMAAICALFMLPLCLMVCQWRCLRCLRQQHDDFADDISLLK
Chain of human Ephrin type-A Receptor 2 (EphA2), EPHA2 (gene 1969) (P29317 whole entry, looked up): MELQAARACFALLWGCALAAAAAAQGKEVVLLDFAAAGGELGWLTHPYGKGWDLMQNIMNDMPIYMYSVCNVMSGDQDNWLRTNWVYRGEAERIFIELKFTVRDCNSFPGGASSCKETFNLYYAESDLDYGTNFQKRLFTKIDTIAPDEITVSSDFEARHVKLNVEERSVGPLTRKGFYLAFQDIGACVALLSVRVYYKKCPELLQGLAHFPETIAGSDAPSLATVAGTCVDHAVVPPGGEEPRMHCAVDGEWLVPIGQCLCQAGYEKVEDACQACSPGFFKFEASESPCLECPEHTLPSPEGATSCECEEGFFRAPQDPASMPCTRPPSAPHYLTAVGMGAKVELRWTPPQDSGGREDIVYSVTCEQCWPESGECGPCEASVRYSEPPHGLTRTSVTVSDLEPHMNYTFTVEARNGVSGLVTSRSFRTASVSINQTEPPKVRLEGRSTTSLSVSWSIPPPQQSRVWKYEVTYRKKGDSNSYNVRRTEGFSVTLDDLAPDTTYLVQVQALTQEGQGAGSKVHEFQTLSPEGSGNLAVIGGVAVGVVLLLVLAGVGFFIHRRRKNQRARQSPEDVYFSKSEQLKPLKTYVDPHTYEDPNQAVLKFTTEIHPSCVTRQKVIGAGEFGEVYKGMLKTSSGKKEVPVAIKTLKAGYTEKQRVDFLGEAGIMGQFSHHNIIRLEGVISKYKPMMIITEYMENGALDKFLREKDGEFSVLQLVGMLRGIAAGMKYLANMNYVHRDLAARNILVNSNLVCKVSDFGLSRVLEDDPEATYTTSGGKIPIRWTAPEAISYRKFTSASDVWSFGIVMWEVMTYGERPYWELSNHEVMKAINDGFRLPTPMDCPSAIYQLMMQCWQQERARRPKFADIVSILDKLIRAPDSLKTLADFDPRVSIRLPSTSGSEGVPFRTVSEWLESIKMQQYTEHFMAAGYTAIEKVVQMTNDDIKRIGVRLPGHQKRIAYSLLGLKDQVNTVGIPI
Chain of human Aurora Kinase A - serine/threonine-protein Kinase 6 (AurA), AURKA (gene 6790) (O14965 whole entry, looked up): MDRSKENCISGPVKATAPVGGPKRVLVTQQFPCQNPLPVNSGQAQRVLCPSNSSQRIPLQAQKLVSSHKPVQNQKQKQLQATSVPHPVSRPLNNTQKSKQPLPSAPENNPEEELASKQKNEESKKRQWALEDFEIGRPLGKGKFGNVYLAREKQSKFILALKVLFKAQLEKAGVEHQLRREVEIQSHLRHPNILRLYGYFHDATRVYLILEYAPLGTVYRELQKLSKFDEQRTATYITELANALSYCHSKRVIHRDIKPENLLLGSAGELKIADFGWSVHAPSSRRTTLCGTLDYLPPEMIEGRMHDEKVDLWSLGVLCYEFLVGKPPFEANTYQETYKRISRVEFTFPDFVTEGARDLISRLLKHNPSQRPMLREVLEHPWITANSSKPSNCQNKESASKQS
Chain of human FYN Proto-Oncogene, Src family Tyrosine Kinase (Fyn), FYN (gene 2534) (P06241 whole entry, looked up): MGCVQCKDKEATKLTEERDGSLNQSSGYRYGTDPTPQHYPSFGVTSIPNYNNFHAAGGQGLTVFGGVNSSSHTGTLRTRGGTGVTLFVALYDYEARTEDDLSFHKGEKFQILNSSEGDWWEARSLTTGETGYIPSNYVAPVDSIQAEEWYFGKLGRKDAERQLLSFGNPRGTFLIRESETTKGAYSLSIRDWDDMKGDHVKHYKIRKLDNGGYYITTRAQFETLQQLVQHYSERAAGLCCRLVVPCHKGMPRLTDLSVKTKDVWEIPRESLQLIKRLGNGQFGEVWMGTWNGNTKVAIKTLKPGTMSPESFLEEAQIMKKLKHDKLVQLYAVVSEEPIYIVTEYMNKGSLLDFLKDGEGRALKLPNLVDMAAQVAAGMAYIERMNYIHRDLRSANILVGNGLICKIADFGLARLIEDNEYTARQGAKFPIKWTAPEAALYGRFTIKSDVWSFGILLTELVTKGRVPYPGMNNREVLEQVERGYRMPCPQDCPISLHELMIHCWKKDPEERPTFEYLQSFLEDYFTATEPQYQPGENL
Chain of human Caspase 8 (CASP8), CASP8 (gene 841) (Q14790 whole entry, looked up): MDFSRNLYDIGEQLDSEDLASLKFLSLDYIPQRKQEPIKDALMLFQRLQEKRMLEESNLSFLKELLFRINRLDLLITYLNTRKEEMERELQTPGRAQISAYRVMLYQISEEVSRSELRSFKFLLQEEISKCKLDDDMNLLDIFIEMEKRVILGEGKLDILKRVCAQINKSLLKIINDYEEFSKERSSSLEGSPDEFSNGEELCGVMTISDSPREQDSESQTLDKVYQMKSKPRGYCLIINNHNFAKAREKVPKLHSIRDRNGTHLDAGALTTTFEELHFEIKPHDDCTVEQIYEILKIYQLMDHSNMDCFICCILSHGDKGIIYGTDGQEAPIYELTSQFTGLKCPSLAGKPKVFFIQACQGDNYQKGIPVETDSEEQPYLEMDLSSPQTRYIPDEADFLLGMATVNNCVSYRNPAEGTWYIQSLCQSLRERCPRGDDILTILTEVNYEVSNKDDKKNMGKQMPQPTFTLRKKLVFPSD
Chain of human Casein Kinase 1-delta (CK1D), CSNK1D (gene 1453) (P48730 whole entry, looked up): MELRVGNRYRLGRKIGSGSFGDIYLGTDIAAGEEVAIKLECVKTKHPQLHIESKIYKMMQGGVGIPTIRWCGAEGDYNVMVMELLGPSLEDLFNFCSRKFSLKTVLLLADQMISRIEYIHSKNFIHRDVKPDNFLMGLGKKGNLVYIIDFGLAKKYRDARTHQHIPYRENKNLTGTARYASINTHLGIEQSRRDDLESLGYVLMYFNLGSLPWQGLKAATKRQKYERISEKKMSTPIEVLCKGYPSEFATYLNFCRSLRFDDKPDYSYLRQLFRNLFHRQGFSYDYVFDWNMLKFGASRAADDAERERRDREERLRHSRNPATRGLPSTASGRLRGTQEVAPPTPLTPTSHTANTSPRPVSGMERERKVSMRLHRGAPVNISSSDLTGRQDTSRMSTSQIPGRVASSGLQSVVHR

`COc1cc(C=O)cc2c1[C@H](COC(N)=O)[C@]1(OC(C)=O)ON2C[C@H]2[C@@H]1N2C(C)=O` was tested, and the outcome [1] was “inactive”, the outcome (CDK2 (gene 1017)) was “inactive” and the outcome [2] was “inactive”. For the same compound, the AC50 [3] was 5.75 µM (active) and the outcome [4] was “inactive”.
In the case of `c1ccc2c(c1)-c1cccc3cccc-2c13`, the AC50 [5] is reported as 1.18 µM (active) and the outcome [6] is reported as “inactive”.
`Clc1ccc(Cl)c(Cl)c1` was tested, and the outcome [7] was “inactive”.
With `COC(=O)c1ccccc1N` the AC50 [7] was 11.1 µM (active).
`c1ccc(NNc2ccccc2)cc1` was tested, and the outcome [8] was “inactive”, the AC50 [9] was 31.6 µM (active) and the outcome [10] was “inactive”.
`CCCCCCCCOC(=O)c1ccc(C(=O)OCCCCCCCC)c(C(=O)OCCCCCCCC)c1` was tested, and the outcome (Caspase-3 (Homo sapiens)) was “inactive”, the AC50 [5] was 11.2 µM (active) and the AC50 [3] was 37.9 µM (active). The outcome [11] was “inactive”.
`CCCCCOC(=O)c1ccccc1C(=O)OCCCCC` was tested, and the AC50 [5] was 11.5 µM (active) and the outcome [3] was “inactive”.
For `CCC[CH2][Sn]([Cl])([CH2]CCC)[CH2]CCC`, the AC50 [5] was 4.02 µM (active), the AC50 [12] was 6.34 µM (active) and the outcome [6] was “inactive”.
With `ClCCOCCCl` the outcome [1] was “inactive”, the outcome [13] was “inactive” and the outcome [14] was “inactive”. For the same compound, the outcome [15] was “inactive”.
`CCNS(=O)(=O)C(F)(F)C(F)(F)C(F)(F)C(F)(F)C(F)(F)C(F)(F)C(F)(F)C(F)(F)F` was tested, and the AC50 [5] was 8.43 µM (active), the outcome (CDK2 (gene 1017)) was “inactive” and the outcome [16] was “inactive”. The outcome [13] was “inactive”, the outcome [12] was “inactive” and the outcome [11] was “inactive”. The outcome [4] was “inactive”, the outcome [14] was “inactive” and the outcome [17] was “inactive”. For the same compound, the outcome [18] was “inactive”.
`Oc1ccc2ccc3cccc4ccc1c2c34` was tested, and the AC50 [5] was 8.84 µM (active), the AC50 [8] was 5.26 µM (active) and the AC50 [3] was 4.52 µM (active). For the same compound, the AC50 [14] was 14.9 µM (active).
In the case of `Cc1cccc(N)c1N`, the outcome [8] is reported as “inactive”, the AC50 [12] is reported as 25 µM (active) and the AC50 [9] is reported as 23.1 µM (active). The AC50 [18] was 27.9 µM (active).
`CC(C)(O)c1cnn2c(-c3ccc(F)c(-c4c(F)cccc4C#N)c3)cnc2n1` was tested, and the AC50 [5] was 5.34 µM (active), the outcome [16] was “inactive” and the AC50 [12] was 40.8 µM (active).

— PubChem BioAssay (EPA / NIEHS)
